Most compounds without a hit are left out; they make up all but 3.4% or so of the library.
MITF inh: MITF inhibitors, primary screen, biochemical, AlphaScreen, human; AID 1259374, 2018; inhibition, % at 2.6 µM; AlphaScreen MITF homodimerization, bead proximity signal; actives 0.91% (n = 650,000); Microphthalmia-associated transcription factor (Homo sapiens), O75030; in the data active means inhibition above about 50%;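 further: 0% = vehicle wells with protein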
FBW7 act: FBW7 E3 ligase activators, primary screen, biochemical, AlphaScreen, human | actives 0.13% (n = 650,000) | AlphaScreen FBW7–phospho-cyclin E peptide binding, activator screen | F-box/WD repeat-containing protein 7 (Homo sapiens), Q969H0 | normalized activity (activation), % at 26.1 µM | AID 1259310, 2017; in the data active means normalized activity above about 1.9%;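 further: purified mutant Fbw7 with reduced substrate affinity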
GPR151 activ: activators of human GPR151, primary screen, cell-based, PathHunter beta-arrestin, luminescence | PathHunter beta-arrestin GPR151 cells | G-protein coupled receptor 151 (Homo sapiens), Q8TDV0 | actives 1% (n = 650,000) | activation, % at 11.2 µM; in the data active means activation above about 4.9%;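 further: 0% = median of compound wells and 100% = cells with positive control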
TEAD-YAP block: TEAD-YAP interaction inhibition, primary screen, TEAD-YAP interaction inhibitor project, luminescence, HEK-TIYL cells; TEAD-Gal4/YAP UAS-luciferase luminescence; inhibition, % at 9.12 µM; actives 1.4% (n = 640,000); AID 1259422, 2018; in the data active means inhibition above about 32%;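 further: 0% = median of test compound wells and 100% = reference inhibitor wells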
MITF confirm: MITF inhibitors, retest of hits, confirmation, biochemical, AlphaScreen, triplicate; shares compounds with MITF inh; AlphaScreen MITF homodimerization, biotin/His-MITF beads; inhibition, % at 2.6 µM; actives 16% (n = 4,700);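 active means inhibition above a cutoff derived from the DMSO control wells, cut at about 28% in these data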;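 further: 0% = MITF dimer wells with DMSO only; inhibitors lower the bead chemiluminescence by keeping MITF from dimerizing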
AS interf DR: AlphaScreen optical interference compounds, dose response, counter-screen, biochemical, HTS | shares compounds with MITF inh | AlphaScreen optical interference counterscreen, cell-free | IC50, µM | actives 6% (n = 480) | AID 1259373, 2018; call rule not given here
AlphaScreen intf2: AlphaScreen optical interference compounds, counter-screen for MITF inhibitor project, biochemical, triplicate; AID 1259376, 2018; shares compounds with MITF inh; actives 7.6% (n = 4,700); inhibition, % at 2.6 µM; LysRS AlphaScreen counterscreen, signal interference;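 active means inhibition above a cutoff derived from the DMSO control wells, cut at about 30% in these data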
* = called active by the depositor.

Results for Cc1[nH]n(-c2nc3ccccc3[nH]2)c(=O)c1C1OC(=O)c2ccccc21 (centres undefined) ?
MITF inh: 91*; FBW7 act: 0; GPR151 activ: -1; TEAD-YAP block: 13; MITF confirm: 71*; AlphaScreen intf2: 100*

What do the screens show for `CCOc1ccc(-c2cn3c(CC(=O)N4CCCCC4CC)csc3n2)cc1` (centres undefined)?
MITF inh: 11; FBW7 act: 0; GPR151 activ: 0; TEAD-YAP block: -9

Results for Cc1ccc(-c2ncn(-c3ccc(Nc4ncc5ccc(-c6cnn(C)c6)cc5n4)cc3)n2)cn1 ?
MITF inh: 24; FBW7 act: 1; GPR151 activ: 0; TEAD-YAP block: 20

Results for O=C(NCCOc1ccccc1)c1cnc(Nc2ccc3ncccc3c2)s1 ?
MITF inh: 5; FBW7 act: 0; GPR151 activ: 1; TEAD-YAP block: -5

Results for CN(C(=O)c1cccc(S(=O)(=O)N2CCCCC2)c1)c1ccccc1 ?
MITF inh: 2; FBW7 act: 0; GPR151 activ: -2; TEAD-YAP block: -9

Results for COCCCNC(=O)CN(c1cccc(Cl)c1)S(=O)(=O)c1ccc(Cl)cc1 ?
MITF inh: 11; FBW7 act: 0; GPR151 activ: 0; TEAD-YAP block: 7

Results for CN(C)CCCN(CCCN(C)C)Cc1ccc(F)cc1 ?
MITF inh: 64*; FBW7 act: 0; GPR151 activ: 1; TEAD-YAP block: 3; MITF confirm: -10; AlphaScreen intf2: 10

How did COc1ccc(Cl)cc1NS(=O)(=O)c1cc(C)ccc1OC do in these assays?
MITF inh: 3; FBW7 act: 0; GPR151 activ: 0; TEAD-YAP block: -2

What do the screens show for `CN(C)CCNC(=O)c1cccc(-c2cnc3c(NCc4ccco4)nccn23)c1`?
MITF inh: 9; FBW7 act: 1; GPR151 activ: 4; TEAD-YAP block: -17

Results for CCOC(=O)c1c(-c2ccc(C)cc2)csc1NC(=O)CCN1CCN(CC)CC1 ?
MITF inh: 53*; FBW7 act: 0; GPR151 activ: 0; TEAD-YAP block: -4; MITF confirm: 4; AlphaScreen intf2: 3

Results for Cc1nc2ccc(N=Cc3ccc(N(C)C)cc3)cc2s1 ?
MITF inh: 4; FBW7 act: 0; GPR151 activ: 2; TEAD-YAP block: 0

Results for C=CCNC(=O)CN1CCC(Cn2cnc3cc(C)c(C)cc32)CC1 ?
MITF inh: 54*; FBW7 act: 0; GPR151 activ: 0; TEAD-YAP block: 13; MITF confirm: 18; AlphaScreen intf2: 15

What do the screens show for `COc1ccc(OC)c(CN2CCN(Cc3ccccc3[N+](=O)[O-])CC2)c1`?
MITF inh: 77*; FBW7 act: -1; GPR151 activ: 0; TEAD-YAP block: 5; MITF confirm: 7; AlphaScreen intf2: 16

How did Cc1ccc(-c2noc(CNC(=O)c3c(-c4ccccc4Cl)noc3C)n2)cc1 do in these assays?
MITF inh: 5; FBW7 act: 0; GPR151 activ: -1; TEAD-YAP block: 10

What do the screens show for `C=CCOC(=O)COc1ccc2c(CC)cc(=O)oc2c1`?
MITF inh: 76*; FBW7 act: 0; GPR151 activ: -1; TEAD-YAP block: -1; MITF confirm: 8; AlphaScreen intf2: 7

How did Fc1ccc(-c2cc(NCCCn3ccnc3)nc(-c3cccnc3)n2)cc1 do in these assays?
MITF inh: 54*; FBW7 act: -1; GPR151 activ: 0; TEAD-YAP block: 9; MITF confirm: 31*; AlphaScreen intf2: 39*

How did OCCOCCN1CCN(Cc2ccc(F)c(Br)c2)CC1 do in these assays?
MITF inh: 81*; FBW7 act: 0; GPR151 activ: 1; TEAD-YAP block: 4; MITF confirm: -12; AlphaScreen intf2: 0
